From PubChem BioAssay (Tox21)
Inconclusive results are not listed. Calls of active or inactive are those of the source. Unless noted, the call rests on the fitted dose curve; in most records, active means well fitted curve in the direction sought with a large enough effect in the repeat runs; inconclusive means weak or mixed curves; inactive means no such curve, though single readings can be large; an effect the other way counts as inactive or inconclusive.

Assays:
[1] = qHTS assay to identify small molecule agonists of the TGF-beta/Smad signaling pathway (AID 1346859; active means well fitted activation curve with a large enough effect in the signal ratio in the repeat runs, not every such curve was filed as active; the % refers to the signal ratio); conditions: SBE-bla HEK293T, TGF-beta/Smad beta-lactamase reporter, 5 h; series mostly up to 76.8 µM
How it was run: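 HEK 293T cells stably carrying a beta-lactamase reporter driven by the Smad binding element were seeded overnight, exposed to DMSO-dissolved compounds for 5 hr at 37 C, 5% CO2, then loaded with FRET substrate for 2 hr at room temperature.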

[2] = target: Thyrotropin-releasing hormone receptor (Homo sapiens) (UniProt P34981); assay: qHTS assay to identify small molecule antagonists of the thyrotropin-releasing hormone receptor (TRHR) signaling pathway (AID 1346877; active means well fitted inhibition curve with a large enough effect in the repeat runs, not every such curve was filed as active); conditions: TRHR-HEK293, TRH-induced calcium fluorescence, antagonist mode; series mostly up to 51.3 µM
How it was run: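 Antagonism is measured as suppression of the calcium response to 1 nM TRH in TRHR-HEK293 cells that have been dye-loaded for 2 h at 37 °C after overnight plating. Each compound is tested at 15 concentrations in triplicate.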

[3] = target: Thyrotropin-releasing hormone receptor (Homo sapiens) (UniProt P34981); assay: qHTS assay to identify small molecule agonists of the thyrotropin-releasing hormone receptor (TRHR) signaling pathway (AID 1346891; calls by dose curve); conditions: TRHR-HEK293 calcium fluorescence, agonist mode; series mostly up to 57.6 µM
How it was run: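 TRHR-expressing HEK293 cells were plated 18 h at 37 °C/5% CO2, loaded with calcium dye 2 h at 37 °C, then given compound in DMSO; fluorescence was read kinetically for 3 min at 1 s intervals.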

[4] = Human pregnane X receptor (PXR) small molecule agonists, qHTS cell viability counter screen (AID 1346977); conditions: PXR-Luc HepG2 viability, CellTiter-Fluor, 24 h; series mostly up to 92.4 µM; further: nearly all actives have a fitted effect of over 50% in size
How it was run: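 PXR-Luc HepG2 cells in medium with 5% charcoal-stripped FBS were pre-incubated 5hr, then exposed to compounds for 24hr at 37C. Viability was read in the same wells by CellTiter-Fluor fluorescence, reagent added after 23hr with a 1hr incubation.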

[5] = Caspase-3/7 induction in HepG2 cells by small molecules, qHTS assay (AID 1346978); conditions: HepG2 caspase-3/7 activation, Caspase-Glo luminescence, 17 h; series mostly up to 92.4 µM; further: nearly all actives have a fitted effect of over 15% in size
How it was run: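 Wild-type HepG2 cells, 2,000/well, settled 5 hr at 37 C and 5% CO2, then compound-treated for 17 hr; caspase-3/7 activity read by luminescent Caspase-Glo 3/7 after 30 min at room temperature.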

[6] = Caspase-3/7 induction in CHO-K1 cells by small molecules, qHTS cell viability counter screen (AID 1346979); conditions: CellTiter-Fluor fluorescence, 17 h; series mostly up to 92.4 µM; further: nearly all actives have a fitted effect of over 35% in size
How it was run: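 Wild-type CHO-K1 cells were seeded at 1,500 per well, rested 5hr at 37 C, then exposed to compounds in DMSO. After 16hr, CellTiter-Fluor reagent was added and fluorescence read 1hr later as the viability measure.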

[7] = Caspase-3/7 induction in CHO-K1 cells by small molecules, qHTS assay (AID 1346980); conditions: CHO-K1 caspase-3/7 induction, Caspase-Glo luminescence, 17 h; series mostly up to 92.4 µM; further: nearly all actives have a fitted effect of over 15% in size
How it was run: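 Wild-type CHO-K1 cells exposed to compounds for 17hr at 37 C, 5% CO2. Caspase-3/7 activity then measured by Caspase-Glo 3/7 luminescence after 30min at room temperature.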

[8] = Caspase-3/7 induction in HepG2 cells by small molecules, qHTS cell viability counter screen (AID 1346981); conditions: CellTiter-Fluor fluorescence, 17 h; series mostly up to 92.4 µM; further: nearly all actives have a fitted effect of over 30% in size
How it was run: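 Cell viability is measured as a cytotoxicity counter screen alongside the Caspase-Glo 3/7 readout in identical wells. Wild-type HepG2 cells are treated with test compounds for 16 hr at 37 C before CellTiter-Fluor addition and a 1-hr incubation.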

[9] = target: Nuclear receptor subfamily 1 group I member 2 (Homo sapiens) (UniProt O75469); assay: Human pregnane X receptor (PXR) small molecule agonists, qHTS assay (AID 1346982); conditions: PXR-Luc HepG2, CYP3A4 luciferase reporter, 24 h; series mostly up to 92.4 µM; further: nearly all actives have a fitted effect of over 35% in size
How it was run: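 Cells: HepG2 stably carrying PXR-Luc. Medium held 5% charcoal-stripped FBS. Compounds in DMSO added after 5 hr plating, incubated 24 hr, then luminescence quantified with ONE-Glo.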

Measured: Potency

Chain of Thyrotropin-releasing hormone receptor (Homo sapiens) (P34981 whole entry, looked up): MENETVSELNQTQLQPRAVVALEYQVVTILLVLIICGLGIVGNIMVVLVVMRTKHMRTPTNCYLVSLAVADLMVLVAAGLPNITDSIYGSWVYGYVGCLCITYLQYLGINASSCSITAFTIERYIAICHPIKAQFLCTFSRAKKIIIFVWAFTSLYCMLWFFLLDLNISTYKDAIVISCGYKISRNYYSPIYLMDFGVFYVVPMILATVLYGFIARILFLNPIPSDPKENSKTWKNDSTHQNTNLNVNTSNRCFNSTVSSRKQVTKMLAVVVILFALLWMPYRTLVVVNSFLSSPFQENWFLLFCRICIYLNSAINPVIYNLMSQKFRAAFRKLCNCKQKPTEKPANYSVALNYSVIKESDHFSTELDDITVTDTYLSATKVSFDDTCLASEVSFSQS
Chain of Nuclear receptor subfamily 1 group I member 2 (Homo sapiens) (O75469 whole entry, looked up): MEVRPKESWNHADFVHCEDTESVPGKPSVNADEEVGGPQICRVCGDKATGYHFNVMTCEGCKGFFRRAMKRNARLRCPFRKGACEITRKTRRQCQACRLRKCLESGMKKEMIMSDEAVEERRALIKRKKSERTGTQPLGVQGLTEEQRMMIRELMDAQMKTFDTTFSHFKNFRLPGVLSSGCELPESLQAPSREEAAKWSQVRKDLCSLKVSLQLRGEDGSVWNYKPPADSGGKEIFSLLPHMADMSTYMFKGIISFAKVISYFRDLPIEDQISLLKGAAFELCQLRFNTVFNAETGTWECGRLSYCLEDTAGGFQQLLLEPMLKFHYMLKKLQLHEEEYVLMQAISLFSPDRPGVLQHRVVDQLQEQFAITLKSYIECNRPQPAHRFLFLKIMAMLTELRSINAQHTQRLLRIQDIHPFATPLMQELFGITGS

CCCCCCCOC(C)=O
inactive: all assays above

CC(CN1CC(=O)NC(=O)C1)N1CC(=O)NC(=O)C1 (stereo not given)
not listed: [8] | [9]
inactive: all other assays above

CCc1ccc(CC)cc1
inactive: all assays above

C/C(Cl)=C/CCl
inactive: all assays above

COC(=O)C(c1ccccc1Cl)N1CCc2sccc2C1 (stereo not given)
not listed: [9]
inactive: all other assays above

C/C=C(\C)C=O
inactive: all assays above

C=COCCCCO
not listed: [9]
inactive: all other assays above

N=C(N)S(=O)O
inactive: all assays above

CCCCCCCCCCCCCCBr
inactive: all assays above

CC1(C)S[C@@H]2[C@H](NC(=O)Cc3ccccc3)C(=O)N2[C@H]1C(=O)O (tested in a mixture with another compound)
not listed: [9]
inactive: all other assays above

CC(C)(O)CCCC1=CCC(C=O)CC1 (stereo not given)
not listed: [9]
inactive: all other assays above

Cc1ccc(Br)cc1
inactive: all assays above

O=C(O)CCCCCCCCCC(=O)O
inactive: all assays above

CCCCCC(=O)CC
inactive: all assays above

C=CC(C)(CCC=C(C)C)OC(=O)C(C)C (stereo not given)
inactive: all assays above

C[C@@H]1CCC[C@H](C)N1CCCC(O)(c1ccccc1)c1ccccn1 (stereo not given in full)
inactive: all assays above

CCCCOCCCC
inactive: all assays above

O=C(O)/C=C(\CC(=O)O)C(=O)O
inactive: all assays above

O=C(O)CCC(=O)Nc1ccc(S(=O)(=O)Nc2nccs2)cc1
not listed: [9]
inactive: all other assays above

CCCOc1ccc(C(=O)OCCN(CC)CC)cc1N
inactive: all assays above

C=CCCCCCCCCOC(C)=O
inactive: all assays above

CCN1CCN(C(=O)N[C@@H](C(=O)N[C@@H]2C(=O)N3[C@@H]2SC(C)(C)[C@H]3C(=O)O)c2ccccc2)C(=O)C1=O
inactive: all assays above

CCOC(=O)CC(C(C)=O)C(C)=O
inactive: all assays above

CC[N+](C)(CC)CC
inactive: all assays above

CC(C)(C)C(=O)CCc1ccc(Cl)cc1
inactive: all assays above

N#Cc1ccccc1C#N
not listed: [9]
inactive: all other assays above

O=S(=O)(O)CC(O)CCl (stereo not given)
inactive: all assays above
